High-throughput results (PubChem BioAssay)
A selection: hits, their analogues and other compounds. The true share with any hit is near 2.4%.
M1 ag parental = counter-screen for M1 agonists: effect in parental CHO-K1 cells | Fluo-8 calcium fluorescence; scaled to maximal ATP response, vehicle zero | activation, % at 3 µM | hit rate 0.48% among 360,000 | AID 602248; in the data active = activation above about 15%;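 note: untransfected CHO-K1 host cells lacking M1 receptor as counterscreen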
M1 ag = activates human CHRM1 receptor | P11229 | CHO-K1 hM1, Fluo-8 calcium fluorescence, agonist mode; 0% DMSO, 100% acetylcholine EC100 | hit rate 0.33% among 360,000 | activation, % at 3 µM | AID 588814;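 active = activation above the run's mean compound activation plus 3 SD, cut at about 16% in these data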;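 note: peak over basal fluorescence ratio within a 140 s kinetic read after compound addition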
Target sequence (P11229 whole entry, looked up): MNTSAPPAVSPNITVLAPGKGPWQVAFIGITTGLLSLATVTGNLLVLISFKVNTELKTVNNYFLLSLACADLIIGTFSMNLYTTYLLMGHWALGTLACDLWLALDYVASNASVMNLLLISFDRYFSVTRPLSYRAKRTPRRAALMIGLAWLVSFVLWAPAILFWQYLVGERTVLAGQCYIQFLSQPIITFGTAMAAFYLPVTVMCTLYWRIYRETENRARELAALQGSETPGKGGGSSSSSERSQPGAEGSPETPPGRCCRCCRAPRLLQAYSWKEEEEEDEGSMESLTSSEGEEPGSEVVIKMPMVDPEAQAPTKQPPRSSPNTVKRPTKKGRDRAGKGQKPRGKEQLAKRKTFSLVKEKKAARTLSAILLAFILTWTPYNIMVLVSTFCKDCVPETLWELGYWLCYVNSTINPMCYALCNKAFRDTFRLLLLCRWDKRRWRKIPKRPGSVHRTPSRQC
CHRM1 PAM = positive allosteric modulators of human M1 muscarinic receptor; activation, % at 3 µM; CHO-K1 hM1, Fluo-8 calcium fluorescence, ACh EC20; 0% = ACh EC20, 100% = maximal ACh; hit rate 0.088% among 360,000; in the data active = activation above about 19%, passing the limit was not always enough
M1 antag = human CHRM1 antagonism; CHO-K1 hM1, Fluo-8 calcium fluorescence, ACh EC80 antagonist; inhibition, % at 3 µM; hit rate 1.3% among 360,000;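 active = percent inhibition above its own plate's cutoff, namely the mean of that plate's compound wells plus 3 SD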;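 note: peak over basal fluorescence ratio during 140 s after agonist addition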
CHO-K1 Ca antag = nonselective inhibitor or artifact in parental CHO-K1 cells; ATP-induced calcium, Fluo-8 fluorescence; inhibition, % at 3 µM; hit rate 0.6% among 360,000; AID 602250;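 active = inhibition above a per-plate cutoff, the plate's mean sample inhibition plus 3 SD, cut at about 24% in these data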
CHO-K1 Ca PAM = nonselective activator or artifact in parental CHO-K1 calcium assay. AID 602247. ATP EC20, Fluo-8 calcium fluorescence; 0% at ATP EC20, 100% at ATP max. hit rate 0.02% among 360,000. activation, % at 3 µM;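 active = activation above the run cutoff, the mean activation of all test compounds plus 3 SD, cut at about 40% in these data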;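 note: peak over basal fluorescence ratio in a 140 s read after ATP addition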
A number is an active result; – = inactive.

SMILES	M1 ag parental	M1 ag	CHRM1 PAM	M1 antag	CHO-K1 Ca antag	CHO-K1 Ca PAM
CC(=O)Nc1cc(NC(C)=O)cc(C(=O)N2CCCC3CCCCC32)c1 (configuration not stated)	–	–	–	–	–	–
COC(=O)C1=C(C)OC(N)=C(C#N)C1c1cc2cc(C)ccc2nc1Cl (configuration not stated)	–	24	–	–	–	–
CCc1ccc([C@@H]2C[C@H]3CN(Cc4ccccc4OC)C(=O)[C@]34CCCN24)cc1	–	–	–	47.1	–	–
CC(NC(=O)C12CC3CC(CC(C3)C1)C2)C(=O)NN=Cc1ccc([N+](=O)[O-])o1 (configuration not stated)	–	–	–	102	–	–
Cc1ccc(C(=O)N2CCN(c3ccc(NC(=S)NC(=O)Cc4ccccc4)cc3)CC2)cc1	21	–	–	–	24	–
O=C1C(=O)N(CCCN2CCOCC2)C(c2ccc(Cl)cc2)/C1=C(/O)c1ccc(F)cc1 (configuration not stated)	–	–	–	–	–	–
Cc1cc(N2CCOCC2)nc(NCc2ccccc2)n1	16	–	–	–	–	–
OC(CNCCc1ccc(C(F)(F)F)cc1)COC(c1ccccc1)c1ccccc1 (configuration not stated)	–	–	–	76	–	–
CCOc1cccc(-c2c(C(=O)N/N=C(\C)c3cccs3)nnn2-c2nonc2N)c1	–	31	–	–	–	–
O=C(CN1C(=O)NC2(CCCC2)C1=O)Nc1ccccc1N1CCCC1	–	–	–	–	–	–
CC(Sc1ncn[nH]1)C(=O)c1c(N)n(C)c(=O)n(C)c1=O (configuration not stated)	–	–	–	–	–	–
CN(CC(=O)Nc1ccc(F)c(F)c1F)C(=O)c1ccc(-n2cncn2)c([N+](=O)[O-])c1	–	–	–	–	–	–
Clc1cccc(CN2CCC3CC2c2cc(N4CCCCC4)ccc23)c1 (configuration not stated)	–	–	–	–	–	–
O=C(Nc1ccc2c(c1)OCCO2)c1cccc(Cl)c1Cl	–	–	–	–	–	–
CN(C)CCCN(C(=O)c1ccc([N+](=O)[O-])o1)c1nc2cc3c(cc2s1)OCO3	–	–	–	–	–	–
COc1cccc(C(C(=O)NC2CCCCC2)N(C(=O)c2csnn2)C2CC2)c1 (configuration not stated)	–	–	–	–	–	–
COc1ccc(NC(=O)/C(C#N)=C\c2ccc(N3CCOCC3)o2)cc1	53.8	69.4	–	31.1	35.3	–
COc1ccc(C(=O)NNC(=O)c2ccc(C(C)(C)C)cc2)cc1	–	–	–	–	–	–
COCc1ccc(C(=O)N(C)CC2CCCN(CCc3ccccc3F)C2)o1 (configuration not stated)	–	–	–	48	–	–
CC1(C)CC(=O)C=C(c2ccc(-c3cnc4ccccc4c3)cc2)C1=O	–	–	–	–	–	–
CCc1ccc(N2CCN(C(=O)N3CCOCC3)CC2)cc1	–	–	–	–	–	–
Cc1sc2cc(-c3cccc([N+](=O)[O-])c3)c(-c3cccc([N+](=O)[O-])c3)c[n+]2c1C	–	–	–	32	–	–
O=S(=O)(c1ccccc1)N1CCC(Oc2ccc(-n3cnnn3)cc2)CC1	18	–	–	–	–	–
O=S(=O)(c1cc(F)ccc1F)N1CCN(c2ccccn2)CC1	–	–	–	–	–	–
O=S(=O)(c1ccc(F)c(F)c1F)N1CCN(c2ncnc3sccc23)CC1	–	–	–	–	–	–
SMILES	M1 ag parental	M1 ag	CHRM1 PAM	M1 antag	CHO-K1 Ca antag	CHO-K1 Ca PAM
NC(=O)N1CCN(CCCN2c3ccccc3Sc3cc(Cl)ccc32)CC1	–	–	–	–	–	–
O=c1cc(-c2ccccc2)oc2cc(O)ccc12	–	–	–	–	–	–
COCC(C)NC(=O)CSc1nc2ccccc2c(=O)n1CCc1ccc(S(N)(=O)=O)cc1 (configuration not stated)	–	–	–	30	–	–
CC(NCCCOc1cccc2ccccc12)c1ccccc1 (configuration not stated)	28	–	–	–	–	–
O=C(COC(=O)CNC(=O)c1ccc(-c2ccccc2)cc1)NCc1ccco1	–	–	–	–	–	–
CCCSc1nnc(NC(=O)Nc2ccc(F)cc2)s1	–	–	–	–	24.1	–
Clc1ccc(-c2c[n+](Cc3ccc(Cl)cc3Cl)c3n2CCCCC3)cc1	–	–	–	48	–	–
c1ccc(C(c2ccccc2)c2noc(CN3CCN(CC4CC4)CC3)n2)cc1	–	–	–	93.5	–	–
CCOC(=O)C1CCCN(C(c2ccccn2)c2c(C)[nH]c3ccccc23)C1 (configuration not stated)	–	28	–	–	–	–
O=C(CSc1nnc(NC(=O)c2ccc(F)cc2F)s1)NC1CCCC1	–	–	–	–	–	–
CCOc1ccccc1CN1CCN(Cc2ccc(C)o2)CC1CCO (configuration not stated)	–	–	–	–	–	–
CCCCc1ccc(NC(=O)CSc2nc(=O)n(CCN(CC)CC)c3c2CCC3)cc1	–	–	–	36	–	–
CCc1ccccc1NC(=O)Nc1cc(F)ccc1F	25	–	–	–	–	–
Cc1cccc(NC(=O)COC(=O)c2ccc3c(c2)OCO3)c1C	–	–	–	–	–	–
CC(C(=O)c1ccc(-c2ccccc2)cc1)[n+]1ccccc1 (configuration not stated)	–	–	–	–	–	–
Cc1nc2c(OCc3ccc(C#N)cc3)cccn2c1N(C)Cc1cccs1	–	–	–	44.8	–	–
NC(=O)c1ccsc1NC(=O)COC(=O)c1ccc(Cl)cc1	–	–	–	–	–	–
CCOC(=O)C1CCCN(C/C(O)=C(\C#N)c2nc(-c3ccccc3)cs2)C1 (configuration not stated)	–	56.0	–	–	–	–
O=C(Nc1ccc2c(c1)OCCO2)c1c(Cl)cccc1Cl	–	–	–	32	–	–
CC(C)(C)c1ccc(C(=O)OCCN2CCCCC2)cc1	–	–	–	45.5	–	–
COc1ccc(C(=O)OCCN2CCCCC2)cc1	–	–	–	–	–	–
CN(C)C1=NC[C@H](Cc2ccccc2)N1CCCCc1ccccc1	–	–	–	34.3	–	–
